Inconclusive results are not listed. A number with no mark means an inactive call. Calls of active or inactive are those of the source. Calls come from the whole dose curve.
Biological target: Peroxisome proliferator-activated receptor delta (Homo sapiens) (UniProt Q03181)
Assay: qHTS assay for small molecule agonists of peroxisome proliferator-activated receptor delta signaling (AID 588534);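 note: 0% = DMSO basal wells and 100% = positive control agonist at 10 µM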
Settings: HEK293T PPARdelta-UAS-bla, beta-lactamase ratio, 18 h; series mostly up to 76.7 µM; activation: at the top concentration
Source text: NIH Chemical Genomics Center [NCGC] U.S. Environmental Protection Agency [EPA] National Institutes of Environmental Health Sciences [NIEHS] National Toxicology Program [NTP] NCGC Assay Overview The Peroxisome proliferator-activated receptors (PPARs) are lipid-activated transcription factors of the nuclear receptor superfamily with three distinct subtypes namely PPAR alpha, PPAR delta (also called PPAR beta) and PPAR gamma. All these subtypes heterodimerizes with Retinoid X receptor (RXR) and have different physiological functions. […] This role of PPAR delta implicates the potential use of its ligands in the treatment of metabolic disorders.
Compounds were screened in a titration series in 1536-well format. […] Concentration-response titration points for each compound were fitted to the Hill equation yielding concentrations of half-maximal stimulation (EC50) and maximal response (efficacy) values. qHTS protocol for PPAR-delta beta-lactamase assay in agonist mode [Step] [Parameter] [Value] [Description] 1. Reagent; 6 uL; 4000 cells/well 2. Incubation; 37 C for 5 hrs 3. Compounds; 23 nL; 0.59 nM to 92 uM 4. […] Incubation; 37 C for 18 hrs 6. Detection reagent; 1 uL of CCF4-dye 7. Incubation; RT for 2 hrs 8. Detection; Fluorescence; Envision plate reader

Peroxisome proliferator-activated receptor delta (Homo sapiens), sequence (Q03181 whole entry, looked up): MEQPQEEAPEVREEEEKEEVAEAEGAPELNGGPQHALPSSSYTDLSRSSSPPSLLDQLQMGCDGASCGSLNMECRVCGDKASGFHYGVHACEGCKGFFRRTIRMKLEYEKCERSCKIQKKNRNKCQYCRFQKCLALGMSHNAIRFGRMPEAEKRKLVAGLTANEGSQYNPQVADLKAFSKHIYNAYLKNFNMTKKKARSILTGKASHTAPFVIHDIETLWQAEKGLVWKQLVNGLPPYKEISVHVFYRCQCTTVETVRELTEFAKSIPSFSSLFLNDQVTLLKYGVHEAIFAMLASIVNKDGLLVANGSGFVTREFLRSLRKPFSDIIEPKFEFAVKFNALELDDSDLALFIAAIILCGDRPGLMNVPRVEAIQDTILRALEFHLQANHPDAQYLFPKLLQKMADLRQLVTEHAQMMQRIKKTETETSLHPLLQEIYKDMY

**Q.** For `O=C(O)COc1ccc(Cl)cc1`, which “activation” value is on record?
**A.** -14.4%

**Q.** How did the “activation” value turn out when `CS/C(=N\O)C(=O)N(C)C` was run?
**A.** -5.66%

**Q.** How did the “activation” value turn out when `NS(=O)(=O)C(F)(F)C(F)(F)C(F)(F)C(F)(F)C(F)(F)C(F)(F)C(F)(F)C(F)(F)F` was run?
**A.** -7.93%

**Q.** For `CC(C)(C)C1CCC(O)CC1` (stereo not given), which “activation” value is on record?
**A.** -2.25%

**Q.** With `CCOC(=O)C(Cl)Cc1cc(-n2nc(C)n(C(F)F)c2=O)c(F)cc1Cl` (stereo not given) as the compound, how does the “activation” value read?
**A.** -0.0529%

**Q.** For `CCCCCCCCCCCCO`, which “activation” value is on record?
**A.** 0.911%

**Q.** For `N#Cc1cc(I)c(O)c(I)c1`, which “activation” value is on record?
**A.** -9.57%

**Q.** Which “activation” value does the source give for `CCOP(=S)(OCC)Oc1cnc2ccccc2n1` here?
**A.** -0.217%

**Q.** With `CC1(C)[C@H](C(=O)O[C@H](C#N)c2cccc(Oc3ccccc3)c2)[C@@H]1C=C(Br)Br` as the compound, how does the “activation” value read?
**A.** 6.75%

**Q.** With `CCCCCCCCCCCC#N` as the compound, how does the “activation” value read?
**A.** 6.8%

**Q.** `CNC(=O)c1ccccc1` was tested. Which “activation” value did it give?
**A.** -1.41%

**Q.** `COCC(=O)N(c1c(C)cccc1C)[C@H](C)C(=O)OC` was tested. Which “activation” value did it give?
**A.** -1.38%

**Q.** For `O=C(O)[C@@H]1[C@H](C(=O)O)[C@@]2(Cl)C(Cl)=C(Cl)[C@]1(Cl)C2(Cl)Cl`, which “activation” value is on record?
**A.** 2.63%

**Q.** How did the “activation” value turn out when `CC(C)C1(C)N=C(c2ncccc2C(=O)O)NC1=O` (stereo not given) was run?
**A.** -11.5%

**Q.** `Cc1ccc(S(=O)(=O)NC2CCCCC2)cc1` was tested. Which “activation” value did it give?
**A.** 7.76%

**Q.** With `C1=C/CC/C=C/CC/C=C/CC/1` as the compound, how does the “activation” value read?
**A.** -2.7%

**Q.** `CC(C)C(C(=O)OC(C#N)c1cccc(Oc2ccccc2)c1)c1ccc(Cl)cc1` (stereo not given) was tested. Which “activation” value did it give?
**A.** -2.02%

**Q.** Which “activation” value does the source give for `C=C(C)CN(CC)c1c([N+](=O)[O-])cc(C(F)(F)F)cc1[N+](=O)[O-]` here?
**A.** 6.92%

**Q.** How did the “activation” value turn out when `CCC(C)(C)C(=O)O` was run?
**A.** 7.11%

**Q.** How did the “activation” value turn out when `Clc1ccc(C(c2ccc(Cl)cc2)C(Cl)Cl)cc1` was run?
**A.** -13.2%

**Q.** For `CCO[Si](CCCN)(OCC)OCC`, which outcome is on record?
**A.** inactive

**Q.** For `CCC(C)c1ccccc1O` (stereo not given), which outcome is on record?
**A.** inactive

**Q.** How did the “activation” value turn out when `O=C(NC(=O)c1c(F)cccc1F)Nc1ccc(Cl)cc1` was run?
**A.** 4.18%

**Q.** `Cc1cc(Cl)ccc1O[C@H](C)C(=O)O` was tested. Which “activation” value did it give?
**A.** -0.595%

**Q.** Which outcome does the source give for `CCCCC(CC)COC(=O)CCCCC(=O)OCC(CC)CCCC` (stereo not given) here?
**A.** inactive

**Q.** With `Cc1c(N)cccc1Cl` as the compound, how does the “activation” value read?
**A.** -1.13%

**Q.** How did the “activation” value turn out when `CC(C)CCC[C@@H](C)[C@H]1CC[C@H]2[C@@H]3CC=C4C[C@@H](O)CC[C@]4(C)[C@H]3CC[C@]12C` was run?
**A.** -6.63%

**Q.** With `CCCCCCCCCCCCCCCCCCN` as the compound, how does the “activation” value read?
**A.** 1.25%

**Q.** With `CCCCCCCCCCCCCCCCN(C)C` as the compound, how does the “activation” value read?
**A.** 2.03%

**Q.** For `CCCOCC(=Nc1ccc(Cl)cc1C(F)(F)F)n1ccnc1`, which “activation” value is on record?
**A.** -4.56%

**Q.** `c1ccc2c(c1)c1cccc3ccc4cccc2c4c31` was tested. Which outcome did it give?
**A.** inactive

**Q.** Which “activation” value does the source give for `CCCCCCC(O)CCCCCCCCCCC(=O)OC` (stereo not given) here?
**A.** 1.82%

**Q.** With `O=Cc1ccc(Cl)c(Cl)c1` as the compound, how does the “activation” value read?
**A.** -2.61%

**Q.** With `BrC/C=C/CBr` as the compound, how does the “activation” value read?
**A.** 2.97%

**Q.** `ICCc1ccccc1` was tested. Which “activation” value did it give?
**A.** 2.06%

**Q.** How did the “activation” value turn out when `CCCCC(CC)COS(=O)(=O)O` (stereo not given) was run?
**A.** 9.13%

**Q.** How did the “activation” value turn out when `CCOS(=O)(=O)OCC` was run?
**A.** 0.941%

**Q.** How did the “activation” value turn out when `CC(C)[C@H](C(=O)O[C@H](C#N)c1cccc(Oc2ccccc2)c1)c1ccc(Cl)cc1` was run?
**A.** -3.49%

**Q.** Which “activation” value does the source give for `O=C(NC(=O)c1c(F)cccc1F)Nc1cc(Cl)c(OC(F)(F)C(F)C(F)(F)F)c(Cl)c1F` (stereo not given) here?
**A.** -9.13%

**Q.** How did the “activation” value turn out when `COC(=O)c1ccccc1C(=O)O` was run?
**A.** -3.32%
